# Source: PubChem BioAssay (Tox21)
# Results filed as inconclusive are left out. Entries that show only a call come without a potency. Active and inactive are the calls of the source. Unless noted, calls follow the shape of the dose curve; as a rule, active = well fitted curve in the direction sought with a large enough effect in the repeat runs; inconclusive = weak or mixed curves; inactive = no such curve, though single readings can be large; an effect the other way counts as inactive or inconclusive.
# What was measured:
# [1] = qHTS assay to identify small molecule antagonists of the glucocorticoid receptor (GR) signaling pathway - cell viability counter screen (AID 720693); also: nearly all actives have a fitted effect of over 55% in size
# [2] = qHTS assay for identifying genotoxic compounds that show differential cytotoxicity against isogenic chicken DT40 cell lines with known DNA damage response pathways - wild type cell line (AID 743012); also: nearly all actives have a fitted effect of over 60% in size; also: potency is read from the fitted curve at half-maximal effect
# Procedure, shortened: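 Parental DNA repair-proficient DT40 cells, 300 per well, were pre-incubated ~0.5 h at 37 C/5% CO2, pin-dosed with compounds in DMSO, then incubated 40 h. Viability was read as CellTiter-Glo luminescence after 30 min at room temperature.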
# [3] = qHTS assay for identifying genotoxic compounds that show differential cytotoxicity against isogenic chicken DT40 cell lines with known DNA damage response pathways - Rev3 mutant cell line (AID 743014); also: nearly all actives have a fitted effect of over 55% in size; also: potency is read from the fitted curve at half-maximal effect
# [4] = qHTS assay for identifying genotoxic compounds that show differential cytotoxicity against isogenic chicken DT40 cell lines with known DNA damage response pathways - Rad54/Ku70 mutant cell line (AID 743015); also: nearly all actives have a fitted effect of over 60% in size; also: potency is read from the fitted curve at half-maximal effect
# [5] = qHTS assay to identify small molecule antagonists of the androgen receptor (AR) signaling pathway - cell viability counter screen (AID 743033; also: nearly all actives have a fitted effect of over 45% in size)
# [6] = qHTS assay to identify small molecule antagonists of the androgen receptor (AR) signaling pathway using the MDA cell line - cell viability counter screen (AID 743041; also: nearly all actives have a fitted effect of over 45% in size; also: potency is read from the fitted curve at half-maximal effect)
# Procedure, shortened: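 MDA-kb2 AR-luc cells (MMTV-luciferase, AR/GR responsive) treated with compounds plus R1881 agonist for 16 h at 37C. CellTiter-Fluor added at 15.5 h; fluorescence read after 30 min in the same wells.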
# [7] = qHTS assay to identify small molecule antagonists of the thyroid receptor (TR) signaling pathway - cell viability counter screen (AID 743064); also: nearly all actives have a fitted effect of over 50% in size; also: potency is read from the fitted curve at half-maximal effect
# Procedure, shortened: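 GH3.TRE-Luc rat pituitary cells dosed after 4 hr plating, co-stimulated with T3 at 1 nM final, incubated 23.5 h at 37 C. Viability measured in the same wells by CellTiter-Fluor fluorescence after 30 min further at 37 C.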
# [8] = qHTS assay to identify small molecule antagonists of the thyroid receptor (TR) signaling pathway (AID 743065); also: nearly all actives have a fitted effect of over 55% in size; also: potency is read from the fitted curve at half-maximal effect
# Procedure, shortened: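 GH3.TRE-Luc rat pituitary cells (two TREs driving luciferase) were dosed with compound, then stimulated with 1 nM T3 (final) for 23.5 h at 37 C. ONE-Glo luminescence was the read-out, with CellTiter-Fluor fluorescence as the cytotoxicity counter-screen.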
# [9] = tested on: thyroid hormone receptor (rat, GH3 cells); assay: qHTS assay to identify small molecule agonists of the thyroid receptor (TR) signaling pathway (AID 743066; calls by dose curve)
# [10] = molecular target: Estrogen receptor (Homo sapiens) (UniProt P03372); assay: qHTS assay to identify small molecule agonists of the estrogen receptor alpha (ER-alpha) signaling pathway (AID 743075; calls by dose curve)
# Sequence of Estrogen receptor (Homo sapiens) (P03372 whole entry, looked up): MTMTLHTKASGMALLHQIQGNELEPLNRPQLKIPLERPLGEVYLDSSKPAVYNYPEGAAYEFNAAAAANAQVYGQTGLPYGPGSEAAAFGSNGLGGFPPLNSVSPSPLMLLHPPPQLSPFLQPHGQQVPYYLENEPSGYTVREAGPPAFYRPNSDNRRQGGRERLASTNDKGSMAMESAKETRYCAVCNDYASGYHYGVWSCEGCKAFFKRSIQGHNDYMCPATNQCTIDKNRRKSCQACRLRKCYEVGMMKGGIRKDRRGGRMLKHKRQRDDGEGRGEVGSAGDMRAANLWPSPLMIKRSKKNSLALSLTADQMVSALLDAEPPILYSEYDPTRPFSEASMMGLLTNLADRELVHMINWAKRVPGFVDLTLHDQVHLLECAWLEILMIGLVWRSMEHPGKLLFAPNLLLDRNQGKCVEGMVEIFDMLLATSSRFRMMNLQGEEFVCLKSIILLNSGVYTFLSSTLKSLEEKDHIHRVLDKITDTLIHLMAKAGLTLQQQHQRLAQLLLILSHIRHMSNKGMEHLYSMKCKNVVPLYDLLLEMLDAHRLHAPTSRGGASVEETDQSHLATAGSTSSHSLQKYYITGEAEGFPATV
# [11] = molecular target: Estrogen receptor (Homo sapiens) (UniProt P03372); assay: qHTS assay to identify small molecule agonists of the estrogen receptor alpha (ER-alpha) signaling pathway using the BG1 cell line (AID 743079); also: nearly all actives have a fitted effect of over 20% in size
# [12] = qHTS assay to identify small molecule antagonists of the estrogen receptor alpha (ER-alpha) signaling pathway using the BG1 cell line (AID 743080; calls by dose curve;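 also: BG1 cells stimulated with 17beta-estradiol alongside compound; series mostly up to about 70 µM; nearly all actives have a fitted effect of over 25% in size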)
# Procedure, shortened: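 Seeding, 24 h rest, compound transfer from DMSO, 17beta-estradiol addition, 21.5 h incubation, CellTiter-Fluor (30 min, 37 C), then ONE-Glo (30 min, room temperature): this sequence was run on BG1-Luc-4E2 reporter cells.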
# [13] = qHTS assay to identify small molecule antagonists of the estrogen receptor alpha (ER-alpha) signaling pathway using the BG1 cell line - cell viability counter screen (AID 743081);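 also: compound given together with 17beta-estradiol as the ER stimulus; series mostly up to about 70 µM; nearly all actives have a fitted effect of over 45% in size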
# Aromatase (Homo sapiens) = Aromatase (Homo sapiens) (UniProt P11511); assay: qHTS assay to identify aromatase inhibitors (AID 743083); also: nearly all actives have a fitted effect of over 55% in size; also: potency is read from the fitted curve at half-maximal effect
# Sequence of Aromatase (Homo sapiens) (P11511 whole entry, looked up): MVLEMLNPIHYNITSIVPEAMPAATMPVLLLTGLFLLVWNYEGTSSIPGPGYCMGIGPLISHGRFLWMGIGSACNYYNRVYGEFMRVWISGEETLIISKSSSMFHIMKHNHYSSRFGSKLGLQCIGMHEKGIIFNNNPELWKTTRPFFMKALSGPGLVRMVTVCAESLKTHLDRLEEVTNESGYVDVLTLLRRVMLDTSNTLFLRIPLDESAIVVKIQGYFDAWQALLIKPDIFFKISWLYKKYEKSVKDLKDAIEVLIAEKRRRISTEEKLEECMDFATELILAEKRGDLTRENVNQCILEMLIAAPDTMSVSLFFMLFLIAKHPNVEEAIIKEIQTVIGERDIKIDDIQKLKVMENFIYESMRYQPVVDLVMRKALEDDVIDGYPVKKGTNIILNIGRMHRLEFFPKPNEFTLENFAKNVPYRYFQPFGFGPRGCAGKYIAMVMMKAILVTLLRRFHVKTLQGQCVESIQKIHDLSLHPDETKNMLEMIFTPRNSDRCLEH
# [14] = qHTS assay to identify small molecule antagonists of the estrogen receptor alpha (ER-alpha) signaling pathway - cell viability counter screen (AID 743074; calls by dose curve;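 also: HEK293 cells carrying ER-alpha-UAS-bla reporter stimulated with 17beta-estradiol; nearly all actives have a fitted effect of over 45% in size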)
# [15] = molecular target: Estrogen receptor (Homo sapiens) (UniProt P03372); assay: qHTS assay to identify small molecule antagonists of the estrogen receptor alpha (ER-alpha) signaling pathway (AID 743069; active = well fitted curve in the direction sought with a large enough effect in the signal ratio in the repeat runs, not every such curve was filed as active; the % refers to the signal ratio)
# Procedure, shortened: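 HEK293 ER-alpha-UAS-bla GripTite cells, held overnight in 2% charcoal-stripped FBS, 5,000 cells/well, preincubated 4 h, then compound plus 17beta-estradiol for 18 h at 37C. Beta-lactamase read by LiveBLAzer B/G FRET substrate, 2 h at room temperature.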
SMILES,outcome [1],Potency [2],Potency [3],Potency [4],outcome [5],Potency [6],Potency [7],Potency [8],outcome [9],outcome [10],Potency [11],outcome [12],Potency [13],Potency (Aromatase (Homo sapiens)),Potency [14],Potency [15]
O=C(O)c1ccccc1Nc1cc(Cl)ccc1C(=O)O,inactive,inactive,inactive,inactive,inactive,inactive,inactive,inactive,inactive,inactive,inactive,inactive,inactive,inactive,,
O=C(O)CN(CCN(CC(=O)O)CC(=O)O)CCN(CC(=O)O)CC(=O)O,inactive,18.8 µM (active),26.6 µM (active),18.8 µM (active),inactive,inactive,26.6 µM (active),,inactive,,,,inactive,inactive,inactive,
NCCC(O)(P(=O)(O)O)P(=O)(O)O,inactive,inactive,inactive,inactive,inactive,inactive,,,,,,,inactive,inactive,inactive,
CCNCCO,inactive,inactive,inactive,inactive,inactive,inactive,inactive,inactive,inactive,,,,inactive,inactive,inactive,
CC1CN(c2ccccc2)NC1=O (stereo not given),inactive,inactive,inactive,inactive,inactive,inactive,inactive,inactive,inactive,,,,inactive,inactive,inactive,
CC(=O)Nc1ccc(C)c(Cl)c1,inactive,inactive,inactive,inactive,inactive,inactive,inactive,inactive,inactive,,,,inactive,inactive,inactive,
CC(C)C(=O)OCC(C)(C)C(O)C(C)C (stereo not given),inactive,inactive,inactive,inactive,inactive,inactive,,inactive,inactive,inactive,inactive,inactive,inactive,inactive,inactive,inactive
O=C1CCCCC1C1CCCCC1 (stereo not given),inactive,inactive,inactive,inactive,inactive,inactive,,inactive,inactive,inactive,inactive,inactive,inactive,inactive,inactive,inactive
COc1cc(Cl)ccc1Cl,inactive,inactive,inactive,inactive,inactive,inactive,inactive,inactive,inactive,,,,inactive,inactive,inactive,
CO[C@@]1(NC(=O)CSCC#N)C(=O)N2C(C(=O)O)=C(CSc3nnnn3C)CS[C@@H]21,inactive,inactive,inactive,inactive,inactive,inactive,,inactive,inactive,inactive,inactive,inactive,inactive,inactive,inactive,inactive
CCCCCCCCc1ccc(S(=O)(=O)O)cc1,inactive,inactive,inactive,inactive,inactive,inactive,inactive,inactive,inactive,,,,inactive,inactive,,
O=C(O)C(=O)Cc1c[nH]c2ccccc12,inactive,inactive,inactive,inactive,inactive,inactive,inactive,,,inactive,inactive,,inactive,inactive,inactive,inactive
O=C(O)[C@@H](O)[C@H](O)[C@H](O)[C@@H](O)C(=O)O,inactive,inactive,inactive,inactive,inactive,inactive,inactive,inactive,inactive,,,,inactive,inactive,inactive,
CC(C)C[C@H](NC(=O)OCC1c2ccccc2-c2ccccc21)C(=O)O,inactive,inactive,inactive,inactive,inactive,inactive,inactive,,inactive,,,,inactive,inactive,inactive,
FC(F)(F)C(F)(F)C(F)(F)C(F)(F)C(F)(F)C(F)(F)C(F)(F)C(F)(F)Br,inactive,inactive,inactive,inactive,,inactive,inactive,inactive,inactive,inactive,inactive,inactive,inactive,inactive,inactive,inactive
Cc1ccc(C(C)C)cc1O,inactive,inactive,inactive,inactive,inactive,inactive,inactive,inactive,inactive,,,,inactive,inactive,inactive,
CNCCC(Oc1ccccc1OC)c1ccccc1 (stereo not given),inactive,26.6 µM (active),inactive,inactive,inactive,inactive,,,inactive,inactive,inactive,inactive,inactive,inactive,inactive,inactive
COC(=O)c1ccc(OC)cc1,inactive,inactive,inactive,inactive,inactive,inactive,inactive,inactive,inactive,,,,inactive,inactive,inactive,
O=C1CCC(C2CCCCC2)CC1,inactive,inactive,inactive,inactive,inactive,inactive,inactive,,inactive,,,,inactive,inactive,,
CC1=C(O)C(=O)OC1C (stereo not given),inactive,inactive,inactive,inactive,inactive,inactive,inactive,inactive,inactive,,,,inactive,inactive,inactive,
CC[C@H]1CC[C@H](NCc2cc3c(cc2OC)[C@H]2C[C@H]2C(=O)N3C)[C@H](c2ccccc2)N1,inactive,6.86 µM (active),4.86 µM (active),,inactive,68.6 µM (active),24.3 µM (active),19.3 µM (active),,inactive,,,,68.6 µM (active),inactive,inactive
